SMILES strings stand for the structures. Results filed as inconclusive are left out. A call without a number means that no potency is given here. Active and inactive are the calls of the source. Calls come from the whole dose curve; as a rule, active = well fitted cell-killing curve with a large enough effect; inconclusive = small, poorly fitted or top-dose-only effect, or effect the other way; inactive = no such curve, though single readings can be large or run the other way.
Potency is the fitted concentration of half-maximal effect.

The nature of the test: Quantitative High-Throughput drug screen in 47 multiple myeloma cell lines against the NCATS MIPE library collection: Karpas620_DSMZ cell viability assay (AID 1918959). Note: nearly all actives have a fitted effect of over 30% in size. The settings on record: Karpas620 myeloma viability, CellTiter-Glo ATP luminescence, 48 h; series mostly up to 45.8 µM. The text has this:
PI: Beverly A. Mock Ph.D.
Laboratory of Cancer Biology and Genetics,
Center for Cancer Research, National Cancer Institute,
National Institute of Health, Bethesda, Maryland
Drug resistance and disease progression are common in multiple myeloma (MM) patients, underscoring the need for new therapeutic combinations. […] We hypothesized that effective combinations would reduce MYC expression and enhance p16 activity. […] These preclinical data identify potentially useful drug combinations for evaluation in drug-resistant MM and reveal potential mechanisms of combined drug sensitivity.
Described herein is the primary MIPE qHTS used to cherrypick compounds. Validated compounds were then further tested for potential synergistic activiy.
[1] Peat TJ, Gaikwad SM, Dubois W, Gyabaah-Kessie N, Zhang S, Gorjifard S, Phyo Z, Andres M, Hughitt VK, Simpson RM, Miller MA, Girvin AT, Taylor A, Williams D, D'Antonio N, Zhang Y, Rajagopalan A, Flietner E, Wilson K, Zhang X, Shinn P, Klumpp-Thomas C, McKnight C, Itkin Z, Chen L, Kazandijian D, Zhang J, Michalowski AM, Simmons JK, Keats J, Thomas CJ, Mock BA. Drug combinations identified by high-throughput screening promote cell cycle transition and upregulate Smad pathways in myeloma. Cancer Lett. 2023 Aug 1;568:216284. doi: 10.1016/j.canlet.2023.216284. Epub 2023 Jun 24. PMID: 37356470; PMCID: PMC10408729.
SEQUENCE No. (e.g., 1, 2, 3, etc.); […] (e.g., Cells, Incubation, Reagent, etc.); VALUE and DESCRIPTION.
1; Cells; 5 uL; white, solid bottom 1536-well Greiner assay plate.
2; Compounds; 23 nL; Kalypsis pin tool (Wako USA) equipped with a 1536-well pin head to transfer to the assay plates.
3; Incubation; 48 hours; 37C incubation.
4; Reagent;5uL; CellTiter Glo (Promega).
5; Detector; 425V; Luminescence; Viewlux PerkinElmer.
NOTES (numbers refer to Sequence numbers above)
1. The cell-based screening methods employed in this study were like those previously published. Briefly, the corresponding myeloma cell lines were screened in 1,536-well plates with 500 cells, 5-uL per well for inhibition of cell viability (assessed by measuring ATP levels with CellTiterGlo).
2. NCATS MIPE 4.0 library of approved and investigational drugs were added using the Kalypsis pin tool. Wells treated with DMSO only for 100% viability and media only wells for 0% viability were used as controls.
3. The assay plates were covered and incubated for 48 hours in a 37C, 5% CO2 incubator with controlled humidity.
4. After 48 hours, CellTilter-GloTM luminescent substrate mix (Promega) reagent was added to the assay plate and plates we incubated for 5 min at room temperature.
5. Signal was measured as median relative luminescence units on a ViewLux (PerkinElmer) multiplate reader.
[1] Heske CM, Davis MI, Baumgart JT, Wilson K, Gormally MV, Chen L, Zhang X, Ceribelli M, Duveau DY, Guha R, Ferrer M, Arnaldez FI, Ji J, Tran HL, Zhang Y, Mendoza A, Helman LJ, Thomas CJ. Matrix Screen Identifies Synergistic Combination of PARP Inhibitors and Nicotinamide Phosphoribosyltransferase (NAMPT) Inhibitors in Ewing Sarcoma. Clin Cancer Res. 2017 Dec 1;23(23):7301-7311. doi: 10.1158/1078-0432.CCR-17-1121. Epub 2017 Sep 12. PMID: 28899971; PMCID: PMC6636827.
(In ATP-based viability assays light output follows the ATP content of the culture.)
With `C[C@]12CC[C@@H]3c4ccc(OC(=O)N(CCCl)CCCl)cc4CC[C@H]3[C@@H]1CC[C@@H]2OP(=O)(O)O`, the Potency result was “inactive”.
The entry for `CC(C)C[C@H](CN)CC(=O)O` is “inactive”; for `CN1C(=O)COc2c(C(=O)NC3CN4CCC3CC4)cc(Cl)cc21` (stereo unspecified) it is “inactive”; for `O=P1(N(CCCl)CCCl)NCCCO1` (stereo unspecified) it is 18.7 µM (active).
The result for `CC(C)c1cccc(C(C)C)c1O` reads “inactive”; that for `COc1cc(OC)c(OC)cc1C=O`, “inactive”; that for `C[C@]12CC[C@H]3[C@@H](CC[C@@]45O[C@H]4C(O)=C(C#N)C[C@]35C)[C@H]1CC[C@H]2O`, “inactive”.
The result for `CCC1(c2ccc(N)cc2)CCC(=O)NC1=O` (stereo unspecified) reads “inactive”.
With `CN1C(=O)CCS(=O)(=O)C1c1ccc(Cl)cc1` (stereo unspecified), the Potency entry was “inactive”.
For `O=C(O)CCCc1ccc(N(CCCl)CCCl)cc1`, the Potency result was “inactive”.
The result for `CC(NC(C)(C)C)C(=O)c1cccc(Cl)c1` (stereo unspecified) reads “inactive”.

The values are drawn from PubChem BioAssay (NCATS).
